According to PubChem BioAssay (NCI):
The panel holds about 83,000 compounds, 20% with a hit somewhere; the sample as a whole holds those more often.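 The endpoint reported here, percent growth, reads 100 for growth as untreated, 0 for no net growth and -100 for all cells dead.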 Values without a mark were called inactive. Active and inactive are the calls of the source. Rule for the calls: active = growth percent below 10; inactive = the rest.

Legend:
Assay in all cases: NCI-60 one-dose screen, 48 h (100 = growth as untreated, 0 = no growth, -100 = all killed)
Details in all cases: 10 µM unless noted
NCI-H23 lung = system: NCI-H23 lung
NCI-H226 lung = system: NCI-H226 lung
NCI-H322M lung = system: NCI-H322M lung
HOP-62 NSCLC = system: HOP-62 NSCLC
NCI-H460 lung = system: NCI-H460 lung
HOP-92 NSCLC = system: HOP-92 NSCLC
NCI-H522 lung = system: NCI-H522 lung
A549/ATCC NSCLC = system: A549/ATCC NSCLC
786-0 renal = system: 786-0 renal
COLO 205 colon = system: COLO 205 colon
DU-145 prostate = system: DU-145 prostate
K-562 leukemia = system: K-562 leukemia
MALME-3M melanoma = system: MALME-3M melanoma
MDA-MB-231 breast = system: MDA-MB-231 breast
RXF 393 renal = system: RXF 393 renal
SF-268 CNS = system: SF-268 CNS
SF-295 CNS = system: SF-295 CNS
SF-539 CNS = system: SF-539 CNS
UACC-257 melanoma = system: UACC-257 melanoma
M14 melanoma = system: M14 melanoma

| SMILES | growth (NCI-H23 lung) | growth (NCI-H226 lung) | growth (NCI-H322M lung) [%] | growth (HOP-62 NSCLC) | growth (NCI-H460 lung) [%] | growth (HOP-92 NSCLC) | growth (NCI-H522 lung) | growth (A549/ATCC NSCLC) | growth (786-0 renal) | growth (COLO 205 colon) | growth (DU-145 prostate) [%] | growth (K-562 leukemia) | growth (MALME-3M melanoma) | growth (MDA-MB-231 breast) | growth (RXF 393 renal) | growth (SF-268 CNS) [%] | growth (SF-295 CNS) | growth (SF-539 CNS) | growth (UACC-257 melanoma) | growth (M14 melanoma) |
| --- | --- | --- | --- | --- | --- | --- | --- | --- | --- | --- | --- | --- | --- | --- | --- | --- | --- | --- | --- | --- |
| COc1ccc(-c2nc(SCC(C)C)nc(NCCc3c[nH]c4ccccc34)c2C#N)cc1 | 73.9% | 45.1% | 87.7 | 55.2% | 36.6 | 50.3% | 62.5% | 76.6% | 56.6% | 76.1% | 77.2 | 33.1% | 87.3% | 36.5% | -8.09% (active) | 58.1 | 45% | 48% | 98.1% | 81.2% |
| Cn1cc(-c2nnc(N)nc2-c2c[nH]c3ccc(F)cc23)c2cccnc21 | 53.7% | 72.4% | 71 | 49.2% | 18 | 92.8% | 20.4% | 47.6% | 47.2% | 26.9% | 80.2 | 15.7% | 44.8% | 51.6% | 65.4% | 61 | 25.6% | 47.2% | 72.7% | 21.6% |
| C=C1CC[C@@H]2[C@]3(C)COC(c4ccccc4)O[C@@H]3CC[C@@]2(C)[C@@H]1C/C=C1/C(=O)OCC1OC(C)=O (stereo not given in full) | -18.5% (active) | -79.8% (active) | 62.1 | -27.7% (active) | 15.1 | -36.3% (active) | -90.2% (active) | 9.46% (active) | -95.6% (active) | -76.4% (active) | 22.5 | -39.6% (active) | -54.8% (active) | -83.1% (active) | -87.7% (active) | 35.1 | -4.5% (active) | -100% (active) | -49.6% (active) | -86.9% (active) |
| COc1cc(NC(=O)c2cccc(C3CCc4c(cc(OC)c(OC)c4OC)O3)c2)cc(OC)c1OC (stereo not given) | 36.9% | 21.4% | 39.2 | 30.6% | 29.1 | 52.4% | -9.86% (active) | 19.5% | 24.3% | 3.7% (active) | 11.6 | 15% | 21% | 28.3% | 47.4% | 73.1 | 8.61% (active) | -8.73% (active) | 33.7% | 22.2% |
| C=CC[N+](C)(C)CCn1c2ccccc2c2nc3cc(C)c(C)cc3nc21 | 70.5% | 92.5% | 102 | 96.3% | 104 | 111% | 51.5% | 106% | 89% | 88.6% | 105 | 75.7% | 57.1% | 105% | 89.2% | 56.1 | 99.6% | 56.8% | 86% | 96.2% |
| O=c1[nH]c2ccccc2cc1CSc1cccc(Nc2nccc(-c3ccc4ccccc4c3)n2)c1 | 91.6% | 80.7% | 106 | 95.3% | 98.8 | 117% | 79% | 83.6% | 75.2% | 102% | 89.6 | 64.3% | 92% | 95.6% | 81.3% | 98.1 | 88% | 98.3% | 99.3% | 86.7% |
| CC(=O)Nc1ccc(C(=O)NC(=S)Nc2ccc(S(N)(=O)=O)cc2)cc1 | 94.4% | 81.9% | 92.4 | 90.8% | 102 | 95.4% | 73.7% | 99.2% | 95.5% | 105% | 105 | 86.6% | 89.9% | 99.3% | 93.2% | 97.1 | 102% | 90.7% | 95.2% | 93.6% |
| COc1ccc2[nH]cc(-c3nnc(N)nc3-c3c[nH]c4ncc(Br)cc34)c2c1 | 92.2% | 73.1% | 81.3 | 75.8% | 80.1 | 106% | 84.2% | 98.2% | 74.8% | 132% | 92.6 | 74.1% | 92.5% | 73.4% | 79.2% | 85.5 | 82% | 70.7% | 127% | 97.6% |
